# Compounds with a hit are over-represented: about 3.8% of the library has one in this group of screens.
# A549 viability – Nrf2 qHTS screen for inhibitors: counterscreen for cytotoxicity; A549 ARE-Fluc cells, CellTiter-Fluor viability, 18-24 h; actives 0.16% (n = 390,000); Potency, µM (titrated, usually from 46 µM), inactives show at the top dose activity change, negative = cytotoxicity, usual class: inhibitors; note: % is set by controls: 0 for no effect and ±100 for the full control effect
#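 A549 ARE-Fluc cells in 5% FBS OPTI-MEM, 5000 cells/well, rested 2 h then exposed to compounds in concentration-response for 18-24 h at 37 °C. Viability by CellTiter-Fluor fluorescence (Ex 405/Em 525) after 30 min; luciferase luminescence (BugLite, 15 min, RT) read afterwards.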
# mIDH1 inhibitor – qHTS for Inhibitors of mutant isocitrate dehydrogenase 1 (IDH1): qHTS | IDH1-R132H enzyme, NADPH consumption, diaphorase/resazurin fluorescence | AID 602179, 2012 | actives 0.093% (n = 390,000) | Potency, µM (doses to about 76.6 µM), inactives show at the top dose activity change, negative = inhibition, hits mostly inhibitors; note: % is set by controls: 0 for no effect and ±100 for the full control effect; nearly all actives have a fitted effect of over 65% in size
# Target sequence (O75874 whole entry R132H, stated change not applied): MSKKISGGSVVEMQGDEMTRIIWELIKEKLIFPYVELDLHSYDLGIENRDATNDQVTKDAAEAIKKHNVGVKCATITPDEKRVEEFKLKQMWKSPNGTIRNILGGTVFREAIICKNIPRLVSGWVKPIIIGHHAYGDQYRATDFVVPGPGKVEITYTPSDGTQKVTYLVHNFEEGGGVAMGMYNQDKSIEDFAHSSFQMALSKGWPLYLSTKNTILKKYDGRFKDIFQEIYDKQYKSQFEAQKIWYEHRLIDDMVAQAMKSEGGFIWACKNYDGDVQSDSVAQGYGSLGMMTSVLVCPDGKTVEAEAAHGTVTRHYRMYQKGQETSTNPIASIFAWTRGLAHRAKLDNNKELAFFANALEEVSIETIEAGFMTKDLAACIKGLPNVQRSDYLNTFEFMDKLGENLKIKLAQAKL
#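 IDH1-R132H (0.5 ug/mL dispensed) in pH 7.5 Tris buffer was preincubated 30 min with compound, then given a substrate mix of 0.016 mM NADPH and 2 mM alpha-KG for 80 min at room temperature; remaining NADPH was read by diaphorase/resazurin fluorescence.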
# Nrf2 activator – qHTS of Nrf2 Activators; AID 624171, 2012; Potency, µM (top dose mostly 46.1 µM), for inactives: top-dose activation, most hits filed as activators; AREc32 ARE-luciferase reporter (MCF7-derived line), luminescence, 24 h; actives 0.31% (n = 410,000); note: % of control where 0% means no effect; nearly all actives have a fitted effect of over 65% in size
#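 AREc32 cells carrying an ARE-driven firefly luciferase, 1000 cells/well in OPTI-MEM with 5% FBS, dosed after overnight attachment and incubated 24 hr at 37 deg C. Steady-Glo luminescence read after 30 min at RT.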
# ELG1 DNA repair – qHTS screen for small molecules that inhibit ELG1-dependent DNA repair in human embryonic kidney (HEK293T) cells expressing luciferase-tagged ELG1 | HEK293T ELG1-luciferase reporter, luminescence, 16 h; DNA damage induced by 5-fluorouridine | Potency, µM (top dose mostly 46.1 µM), inactives show at the top dose activity change, negative = inhibition, most hits filed as inhibitors | actives 2.3% (n = 330,000); note: % is set by controls: 0 for no effect and ±100 for the full control effect; nearly all actives have a fitted effect of over 55% in size
#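 Cells (2,000 per well) received 5-fluorouridine plus test compound or DMSO and were incubated 16 hr at 37 °C, 5% CO2. Luciferase activity was read by luminescence 30 min after ONE-Glo addition; signal suppression marked inhibition of damage-induced ELG1 function.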
# Nrf2 inh – Nrf2 qHTS screen for inhibitors | actives 2.1% (n = 360,000) | A549 ARE-Fluc reporter, luciferase luminescence, 18-24 h | Potency, µM (series often up to 46 µM), without a hit: at the top dose activity change, negative = inhibition, most hits filed as inhibitors | AID 504444, 2011; note: % is set by controls: 0 for no effect and ±100 for the full control effect; nearly all actives have a fitted effect of over 60% in size
#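 In this cell-based qHTS, ARE-driven firefly luciferase in A549 cells reports Nrf2 activity; the luminescent signal after BugLite lysis is the measured value, with a prior CellTiter-Fluor read for cell health.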
# * = called active by the depositor; ? = inconclusive; / = not tested or not shown; ! = repeats disagree; [ ] = dose if it differs, or a comment. Calls come from the whole dose curve; as a rule, active = well fitted curve in the direction sought with a large enough effect; inconclusive = small, poorly fitted or top-dose-only effect, or another doubt; inactive = no such curve, though single readings can be large; an effect the other way counts as inactive or inconclusive. Potency is the fitted concentration of half-maximal effect.
SMILES,A549 viability,mIDH1 inhibitor,Nrf2 activator,ELG1 DNA repair,Nrf2 inh
O=C(c1ccco1)N(Cc1ccc(Cl)cc1)C1CCS(=O)(=O)C1 (stereo not drawn),-1%,4%,1%,16%,26µM*
O=C(N/N=C/C(Br)=C/c1ccccc1)c1ccccc1F,3%,-3%,13µM*,?,?
CC(C)(C)c1nnc(N/N=C/c2ccccc2O)n(N)c1=O,?,3%,0%,21µM*,?
Cc1ccccc1-c1noc(N)c1C#N,-3%,14%,18µM*,5%,2%
Oc1c(Cl)cc(Cl)c2cccnc12,-9%,-5%,6%,2.3µM*,-26%
C=CCNC(=O)c1oc2ccc(S(=O)(=O)N3CCC4(CC3)OCCO4)cc2c1C,4%,-8%,1%,?,-20%
COc1ccc(OC)c(-n2c(N)c(C(=O)NCC3CCCO3)c3nc4ccccc4nc32)c1 (stereo not drawn),-1%,2%,3%,16µM*,/
O=C(O)CNc1ccccc1C(=O)O,-4%,-15%,3%,21µM*,2%
Cc1ccc(S(=O)(=O)/C(=C/Cl)NC(=O)c2ccccc2)cc1,-7%,1%,?,?,18µM*
COc1ccc(NC(C)C(=O)N/N=C/c2ccc([N+](=O)[O-])s2)cc1 (stereo not drawn),?,4%,0%,18µM*,21µM*
COCCN(Cc1ccccc1)C(=O)c1cc(-c2ccc(OC)c(OC)c2)nc2ccccc12,?,1%,8%,12µM*,18µM*
COc1cccc(N(C(=O)CCl)C(C(=O)NCCc2ccccc2)c2cccs2)c1 (stereo not drawn),-15%,3%,?,16µM*,-27%
Cc1cccc(OCc2ccc(-c3nc(C#N)c(NCCN(C)C)o3)o2)c1,0%,/,7%,/,16%
COc1ccc(-c2noc(N3CCC(C(=O)N4CCN(c5ccccc5OC)CC4)CC3)n2)cc1,-16%,-12%,-2%,/,/
COc1ccc(S(=O)(=O)NCCCCC(=O)O)cc1C(=O)O,-33%,-7%,0%,0%,16µM*
O=C(c1ccc(=O)n(Cc2ccccc2)n1)N1CCN(C/C=C/c2ccccc2)CC1,-1%,7%,2%,16µM*,?
O=[N+]([O-])c1ccc(NN=C(Oc2ccccc2)c2ccc([N+](=O)[O-])cc2)cc1,/,-2%,0%,/,/
CCOC(=O)C1=C(O)/C(=C/c2cn(CC(=O)N3CCCC3)c3ccccc23)SC1=Nc1ccccc1,-10%,-15%,1%,4.1µM*,?
O=[N+]([O-])c1ccc2cn(-c3ccccc3)nc2c1,12%,8%,?,?,?
CCN(c1ccccc1)S(=O)(=O)c1cc(C(=O)Nc2ccc(F)c(F)c2)ccc1F,?,-7%,2%,21µM*,?
CC(=O)N1CCn2c3c(c4cc(C)ccc42)CCCC31 (stereo not drawn),-2%,-1%,0%,3%,7%
CCOc1ccc(CCN2C(=S)N([C@@H](Cc3ccc(O)cc3)CN3CCCC3CN3C(=S)NC[C@@H]3Cc3ccc(O)cc3)C[C@@H]2CC(C)C)cc1 (stereo partly drawn),-11%,4%,-1%,/,16µM*
O=C(CCCCCCN1C(=O)c2ccccc2C1=O)Nc1nccs1,-12%,16%,-1%,16µM*,-27%
Cc1cc(C)c2c(N)c(C(=O)c3ccc(Br)cc3)oc2n1,1%,0%,1.8µM*,-2%,17%
C[C@H](CO)N1C[C@H](C)[C@@H](CN(C)S(=O)(=O)c2ccc(F)cc2)Oc2ccc(NC(=O)Nc3ccccc3)cc2C1=O,-1%,-14%,0%,23µM*,-6%
SMILES,A549 viability,mIDH1 inhibitor,Nrf2 activator,ELG1 DNA repair,Nrf2 inh
O=C(Nc1ccccc1C(=O)Nc1nccs1)c1ccccc1,/,/,1%,/,/
Cc1[nH]c(-c2ccc(F)cc2)cc1C(=O)N1CCN(c2ccccc2)CC1,?,5%,3%,?,?
COC(=O)c1ccccc1S(=O)(=O)Nc1cc(=O)c2ccccc2[nH]1,13%,/,/,/,?
Cc1ccc(S(=O)(=O)Cc2cc(F)c([N+](=O)[O-])cc2[N+](=O)[O-])cc1,?,0%,-2%,16µM*,-10%
Cc1oc(-c2ccc(C(=O)NCc3ccc(Cl)cc3)cc2)nc1CS(=O)(=O)c1ccccc1,12%,16%,5%,/,-19%
CC(=O)c1ccccc1OCC(O)Cn1c(CO)nc2ccccc21 (stereo not drawn),1%,-2%,1%,/,4%
COc1ccccc1NC(=O)CN1CCCCCC1,0%,-3%,0%,20%,3%
Cc1nnc(N2CCC(C(=O)N3CCCCC3)CC2)c2nn(-c3ccccc3)c(C)c12,9%,10%,0%,/,8%
COc1cc(CC(=O)Nc2nc(C)cs2)cc(OC)c1OC,-2%,-6%,0%,15µM*,?
Cn1c(=O)oc2cc(S(=O)(=O)N3CCCC(C(=O)N4CC=C(c5ccccc5)CC4)C3)ccc21 (stereo not drawn),/,/,/,5.8µM*,/
CC(NC(=O)CCn1c(=O)c2cccn2c2ccc(F)cc21)c1ccccc1 (stereo not drawn),6%,-6%,1%,/,?
COc1ccc(S(=O)(=O)N2CCC(C(=O)NCC(=O)Nc3c(C)cccc3C)CC2)cc1OC,1%,4%,0%,/,-2%
OC(CNCCN1CCNCC1)Cc1ccccc1 (stereo not drawn),-5%,11%,0%,/,-11%
CCCNC(=O)c1ccc(N2CCC3(CC2)CC(c2ccccc2)=NO3)c(NC(=O)c2ccccc2)c1,0%,2%,0%,6.5µM*,0%
CS(=O)(=O)N(CC(=O)Nc1ccccc1Br)Cc1ccccc1,4%,-1%,-1%,-10%,2%
CCc1noc(C)c1C(=O)Nc1nc(-c2cccs2)cs1,-1%,2%,?,?,?

# Assay outcomes: PubChem BioAssay, National Center for Advancing Translational Sciences (NCATS)
